PubChem BioAssay (NCATS)
Results filed as inconclusive are left out. Calls of active or inactive are those of the source. Calls follow the shape of the dose curve; as a rule, active = well fitted cell-killing curve with a large enough effect; inconclusive = small, poorly fitted or top-dose-only effect, or effect the other way; inactive = no such curve, though single readings can be large or run the other way.

Experiment: Quantitative High-Throughput drug screen in 47 multiple myeloma cell lines against the NCATS MIPE library collection: H1112_PLB cell viability assay (AID 1918967; also: nearly all actives have a fitted effect of over 30% in size)
Conditions: H1112 myeloma cells viability, ATP luminescence, 48 h; series mostly up to 45.8 µM; viability: at the top concentration
How it was run: (§1)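 CellTiter-Glo ATP luminescence gave viability after 48 h compound treatment at 37C of 500 multiple myeloma cells per well. Normalisation used DMSO-only wells as 100% and media-only wells as 0% viability; primary qHTS of approved and investigational drugs.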
Potency is read from the fitted curve at half-maximal effect.

Row | SMILES | viability | Potency
1 | NC1=N[C@H]2[C@H](CS[C@H]2CCCCC(=O)O)N1 | 114% [at 23.2 µM] (inactive) | 
2 | CC(=O)N[C@H]1[C@@H]([C@H](O)[C@H](O)CO)OC(C(=O)O)=C[C@@H]1N=C(N)N | 109% (inactive) | 
3 | C[C@H](CCC(=O)O)[C@H]1CC[C@H]2[C@@H]3[C@H](O)C[C@@H]4C[C@H](O)CC[C@]4(C)[C@@H]3CC[C@]12C | 89% (inactive) | 
4 | CN(C)CC(=O)N1CCC(c2ccc(NC(=O)c3ncc(C#N)[nH]3)c(C3=CCCCC3)c2)CC1 |  | 18.7 µM (active)
5 | CC[C@H]1OC(=O)[C@H](C)[C@@H](O[C@H]2C[C@@](C)(OC)[C@@H](O)[C@H](C)O2)[C@H](C)[C@@H](O[C@@H]2O[C@H](C)C[C@H](N(C)C)[C@@H]2O)[C@](C)(OC)C[C@@H](C)C(=O)[C@H](C)[C@@H](O)[C@]1(C)O | 88.8% (inactive) | 
6 | COc1cc(C[C@@H](CO)[C@H](CO)Cc2ccc(O)c(OC)c2)ccc1O |  | 0.372 µM (active)
7 | COC(=O)[C@@H]1CC2=CC(=O)CC[C@]2(C)[C@@]23O[C@@H]2C[C@@]2(C)[C@H](CC[C@@]24CCC(=O)O4)[C@@H]13 | 103% (inactive) | 
8 | CC1=C(C(=O)Nc2cc3cn[nH]c3cc2F)C(c2ccc(Cl)cc2F)N=C(c2ccnc(Cl)c2)N1 (stereo unspecified) |  | 18.7 µM (active)
9 | C=C1C(=CC=C2CCC[C@]3(C)[C@@H]([C@H](C)CCCC(C)(C)O)CC[C@@H]23)C[C@@H](O)C[C@@H]1O |  | 7.43 µM (active)
10 | COC1=C(OC)C(=O)C(CC=C(C)CCC=C(C)CCC=C(C)CCC=C(C)CCC=C(C)CCC=C(C)CCC=C(C)CCC=C(C)CCC=C(C)CCC=C(C)C)=C(C)C1=O | 115% (inactive) | 
11 | C[C@H]1COc2c(N3CCN(C)CC3)c(F)cc3c(=O)c(C(=O)O)cn1c23 | 128% (inactive) | 
12 | CC(=O)O[C@H]1C[C@@H]2CC[C@H]3[C@H]4C[C@H]([N+]5(C)CCCCC5)[C@@H](OC(C)=O)[C@@]4(C)CC[C@@H]3[C@@]2(C)C[C@H]1N1CCCCC1 | 124% (inactive) | 

Experiment: Quantitative High-Throughput drug screen in 47 multiple myeloma cell lines against the NCATS MIPE library collection: Karpas25_ECACC cell viability assay (AID 1918968; also: nearly all actives have a fitted effect of over 35% in size)
Conditions: Karpas25 myeloma viability, CellTiter-Glo ATP, 48 h; series mostly up to 45.8 µM; viability (% of control): at the top concentration
How it was run: as §1

Row | SMILES | Potency | viability (% of control)
13 | Nc1cccc2c1C(=O)N(C1CCC(=O)NC1=O)C2=O (stereo unspecified) | 8.33 µM (active) | 
14 | CC(C)[C@H](CO)Nc1nc(Nc2cccc(Cl)c2)c2ncn(C(C)C)c2n1 | 26.4 µM (active) | 
15 | N#Cc1cc(NC(=O)Nc2nnc(-c3ccncc3)s2)ccc1-c1cn[nH]c1 |  | 104% (inactive)
16 | COc1cc(OC)c(NC(=O)Nc2cc(C)on2)cc1Cl | 14.8 µM (active) | 
17 | COC(=O)[C@@H]1[C@H]2C[C@@H]3c4[nH]c5ccccc5c4CCN3C[C@@H]2CC[C@@H]1O |  | 132% (inactive)
18 | C#Cc1cccc(Nc2ncnc3cc(OCCOC)c(OCCO)cc23)c1 | 1.18 µM (active) | 
19 | C[N+](C)([O-])CCNc1ccc(NCC[N+](C)(C)[O-])c2c1C(=O)c1c(O)ccc(O)c1C2=O |  | 113% (inactive)
20 | C=C1CCC2[C@](C)(CO)C(O)CC[C@]2(C)C1CC=C1C(=O)OCC1O (stereo partly specified) |  | 98.2% [at 92.2 µM] (inactive)
21 | O=C1c2c(O)cccc2[C@@H]([C@@H]2O[C@H](CO)[C@@H](O)[C@H](O)[C@H]2O)c2cc(CO)cc(O)c21 |  | 122% (inactive)
22 | C[C@@H]1C(=O)O[C@H]2CC34[C@H]5C[C@@H](C(C)(C)C)C36[C@H](OC(=O)[C@@H]6O)O[C@@]4(C(=O)O5)[C@]21O (stereo partly specified) |  | 133% (inactive)
23 | CC(C)n1cnc2c(NCCc3ccc(O)cc3)nc(-c3csc4ccccc34)nc21 | 4.18 µM (active) | 
24 | CC(=O)O[C@H]1C[C@@H]2CC[C@H]3[C@H]4C[C@H]([N+]5(C)CCCCC5)[C@@H](OC(C)=O)[C@@]4(C)CC[C@@H]3[C@@]2(C)C[C@H]1[N+]1(C)CCCCC1 |  | 117% (inactive)
25 | COc1cc(C(C)C)c(Oc2cnc(NC(CO)CO)nc2N)cc1I | 18.7 µM (active) | 
26 | CCN(CC)CCCCNc1ncc2c(n1)N(C)C(=O)N(c1c(Cl)c(OC)cc(OC)c1Cl)C2 | 16.6 µM (active) | 
27 | Cc1cc(-c2nnc3n2CCCCC3)c(C)n1-c1ccccc1 |  | 94.6% (inactive)
28 | O=S(=O)(O)CCSSCCS(=O)(=O)O |  | 130% (inactive)
29 | COc1cc(CCc2cc(NC(=O)c3ccc(N4C[C@@H](C)N[C@@H](C)C4)cc3)n[nH]2)cc(OC)c1 | 16.6 µM (active) | 

Row | SMILES | Potency | viability (% of control)
30 | NC(=O)c1ncn([C@@H]2O[C@H](CO)[C@@H](O)[C@@H]2O)c1O |  | 90% (inactive)
31 | CC(O)(C#Cc1ccc2c(c1)N(c1nc(N)ncc1Cl)CC2)c1nccs1 (stereo unspecified) | 3.72 µM (active) | 
32 | c1coc(CNc2ncnc3nc[nH]c23)c1 |  | 75.3% (inactive)
33 | O=C(CN1C(=O)C2(CCCC2)NC[C@H]1c1cc(F)cc(F)c1)Nc1ccc2c(c1)C[C@@]1(C2)C(=O)Nc2ncccc21 |  | 139% (inactive)
34 | CC(=O)N1CCN(c2ccc(OCc3nn(C)c(C)c3-c3cccc4c(CCCOc5cccc6ccccc56)c(C(=O)O)n(Cc5cccnc5)c34)cc2)CC1 | 0.0833 µM (active) | 
35 | NC1=N[C@H]2[C@H](CS[C@H]2CCCCC(=O)O)N1 |  | 108% [at 23.2 µM] (inactive)
36 | CC(=O)N[C@H]1[C@@H]([C@H](O)[C@H](O)CO)OC(C(=O)O)=C[C@@H]1N=C(N)N |  | 104% (inactive)
37 | C[C@H](CCC(=O)O)[C@H]1CC[C@H]2[C@@H]3[C@H](O)C[C@@H]4C[C@H](O)CC[C@]4(C)[C@@H]3CC[C@]12C |  | 87.7% (inactive)
38 | CN(C)CC(=O)N1CCC(c2ccc(NC(=O)c3ncc(C#N)[nH]3)c(C3=CCCCC3)c2)CC1 | 23.5 µM (active) | 
39 | CC[C@H]1OC(=O)[C@H](C)[C@@H](O[C@H]2C[C@@](C)(OC)[C@@H](O)[C@H](C)O2)[C@H](C)[C@@H](O[C@@H]2O[C@H](C)C[C@H](N(C)C)[C@@H]2O)[C@](C)(OC)C[C@@H](C)C(=O)[C@H](C)[C@@H](O)[C@]1(C)O |  | 107% (inactive)
40 | COc1cc(C[C@@H](CO)[C@H](CO)Cc2ccc(O)c(OC)c2)ccc1O | 0.418 µM (active) | 
41 | COC(=O)[C@@H]1CC2=CC(=O)CC[C@]2(C)[C@@]23O[C@@H]2C[C@@]2(C)[C@H](CC[C@@]24CCC(=O)O4)[C@@H]13 |  | 100% (inactive)
42 | CC1=C(C(=O)Nc2cc3cn[nH]c3cc2F)C(c2ccc(Cl)cc2F)N=C(c2ccnc(Cl)c2)N1 (stereo unspecified) | 14.8 µM (active) | 
43 | C=C1C(=CC=C2CCC[C@]3(C)[C@@H]([C@H](C)CCCC(C)(C)O)CC[C@@H]23)C[C@@H](O)C[C@@H]1O | 5.9 µM (active) | 
44 | COC1=C(OC)C(=O)C(CC=C(C)CCC=C(C)CCC=C(C)CCC=C(C)CCC=C(C)CCC=C(C)CCC=C(C)CCC=C(C)CCC=C(C)CCC=C(C)C)=C(C)C1=O |  | 120% (inactive)
45 | C[C@H]1COc2c(N3CCN(C)CC3)c(F)cc3c(=O)c(C(=O)O)cn1c23 |  | 113% (inactive)
46 | CC(=O)O[C@H]1C[C@@H]2CC[C@H]3[C@H]4C[C@H]([N+]5(C)CCCCC5)[C@@H](OC(C)=O)[C@@]4(C)CC[C@@H]3[C@@]2(C)C[C@H]1N1CCCCC1 |  | 128% (inactive)
